Screens from PubChem.
The list is not random: actives were taken first. Their share in the collection is about 1%.
S aureus QS inh = inhibitors of bacterial quorum sensing in S. aureus. S. aureus RN6390 RNAIII-GFP reporter, AIP-induced, flow cytometry 3 h. inhibition, % at 2 µM. actives 0.3% (n = 24,000);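 active = share of bacteria positive for the green fluorescent reporter and its mean brightness both inhibited by 50% or more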
Prostate diff = promotes differentiation of LNCaP prostate cells | flow cytometry side scatter, 4 d | side scatter shift, % at 10 µM | actives 0.56% (n = 24,000) | AID 795;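 active = side scatter shift above 30%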;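 note: androgen-responsive LNCaP prostate cancer cells in charcoal-stripped serum medium; higher shift means more granular cells and more differentiation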
Proteasome disasm = blocks ATP-dependent breakdown of the yeast 26S proteasome; anti-FLAG beads, GFP-proteasome disassembly, flow cytometry; inhibition of disassembly, % (test concentration not listed); actives 0.2% (n = 24,000); AID 751;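 active = inhibition of disassembly above about 33%, limit read from the data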;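 note: higher percent means more bead fluorescence retained so stronger block of disassembly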
Hits are given with their value; . = inactive; / = no result shown.

SMILES	S aureus QS inh	Prostate diff	Proteasome disasm
N=c1n(CCO)c2ccccc2n1CCOc1ccc(Cl)cc1Cl	.	39.0	.
CSc1nnc2n(CCc3ccccc3)c(=O)c3c4c(sc3n12)CCCC4	.	.	.
CCC(=O)Nc1cccc(-c2nc3ccccc3c(=O)o2)c1	.	.	.
COC(=O)c1ccc2c(=O)n(Cc3ccco3)c(SCC(=O)Nc3ccc(C)c(Cl)c3)nc2c1	.	34.0	.
Cc1nnc(SCc2ccccc2F)n1NCc1cccs1	.	.	.
COc1ccc(-c2nc(C#N)c(NCCCN3CCOCC3)o2)cc1	.	.	.
Cc1cc(N2CCC(N(C)C3CCCC3)CC2)nc2cc(O)ccc12	.	44.0	.
COc1ccc(-c2oc3ncn(CCN4CCOCC4)c(=N)c3c2-c2ccc(OC)cc2)cc1	53.3	34.0	.
CN(C)c1ccc(-c2nn3c(-c4ccc(Cl)cc4Cl)nnc3s2)cc1	.	39.0	.
O=C(NCCN1CCc2ccccc2C1)Nc1ccc(F)cc1	.	.	.
CCOc1ccccc1N1CCN(c2nc3ccccc3nc2C(C#N)C(=O)OC)CC1 (stereo not given)	.	.	.
COc1ccc(C2N(c3cc(Cl)ccc3OC)C(=O)C3CCCN32)cc1OC (stereo not given)	.	.	.
CC(C)Cc1cc(C(=O)Nc2sc3c(c2C#N)CCCC3)no1	55.2	.	.
CCN(CCCNC(=O)C1CCN(S(=O)(=O)c2cnc[nH]2)CC1)c1cccc(C)c1	.	.	.
CCOc1cc2[nH]c(=O)n(CCCCC(=O)NC3CCCCC3)c(=O)c2cc1OCC	.	.	.
CCN(CC)c1ncnc2sc(C(=O)N3CCN(c4ccc(OC)cc4)CC3)c(C)c12	.	.	.
Cc1noc(/C=C/c2ccco2)c1S(=O)(=O)N1CCC(C(=O)N2c3ccccc3CC2C)CC1 (stereo not given)	.	.	105.2
CCOc1ccc(N(CC(=O)N2CC=C(c3ccccc3)CC2)S(=O)(=O)c2c(C)noc2C)cc1	53.1	.	.
CC(=O)c1c(C)nc(-c2ccc3c(c2)OCO3)n1O	.	.	.
CCC1Oc2ccc(C)cc2N(CC(=O)NCc2cccc(OC)c2)C1=O (stereo not given)	.	.	.
Cn1c(=O)c2c3c(sc2n2c(SCc4ccccc4)nnc12)CCCC3	64.1	.	.
COc1ccc(OC)c(C(=O)c2coc3ccc(O)cc23)c1	.	/	/
CCOC(=O)C1CCCN(c2nc3ccccc3nc2C(C#N)C(=O)NCc2ccccc2)C1 (stereo not given)	.	.	.
CCCC(=O)Nc1ccc(-c2nc3cc(C)c(C)cc3o2)cc1	.	.	.
CC1CN(c2nc3ccccc3nc2C(C#N)C(=O)OC2CCCCC2)CC(C)O1 (stereo not given)	61.4	.	.
SMILES	S aureus QS inh	Prostate diff	Proteasome disasm
Cc1nn(-c2ccccc2)c2sc(C(=O)N3CCOCC3)cc12	.	.	.
Nc1ccc(CN2CCN(c3ccc4ccccc4n3)CC2)cc1	.	.	.
C=C(CC)C(=O)c1ccc(OCC(=O)O)c(Cl)c1Cl	.	.	.
COc1cccc(C2C(C(=O)OCc3ccccc3)=C(C)Nc3ncnn32)c1OC (stereo not given)	.	.	.
CCN(CCNC(=O)C1CCCN(Cc2nc(-c3ccc(OC)cc3)oc2C)C1)c1ccccc1 (stereo not given)	.	.	.
COc1ccccc1N1CCN(c2nc3ccccc3nc2C(C#N)C(=O)OC(C)C)CC1 (stereo not given)	.	30.0	.
COc1ccc(N(CC(=O)N2CC=C(c3ccccc3)CC2)S(=O)(=O)c2c(C)noc2C)cc1	.	.	.
CC1CCCN(C(C(=O)Nc2ccc3c(c2)OCO3)c2ccccc2)C1 (stereo not given)	99.0	.	.
O=C(Nc1ccc2c(c1)OCO2)C(c1ccccc1)N1CCCCC1 (stereo not given)	.	.	.
CCOC(=O)c1sc2ncnc(N3CCN(c4ccc(OC)cc4)CC3)c2c1C	.	35.0	.
CCN(CC)CCn1c(=N)n(CCO)c2ccccc21	.	.	.
CCc1ccc(NC(=O)NCCN2CCc3ccccc3C2)cc1	.	34.0	.
c1ccc(-c2nnc3sc(-c4csc5c4CCCC5)nn23)cc1	.	.	.
CCCSc1nc(C)c(-c2csc(C(C#N)=C3CCCC3)n2)cc1C#N	.	.	.
COCCNC(=O)CSc1nc2cc(OC)c(OC)cc2c(=O)n1Cc1ccco1	.	.	.
Cc1noc(/C=C/c2ccco2)c1S(=O)(=O)N1CCC(C(=O)N(C)Cc2ccccc2)CC1	.	.	45.8
COC(=O)C1C(=O)C2=C(CC1C)NC(C)=C(C(=O)OCCOc1ccccc1)C2c1ccc(C)o1 (stereo not given)	.	.	.
Cc1ccc(S(=O)(=O)c2c(C)nn(C(C)(C)C)c2OC(=O)C2CCCC2)cc1	.	.	.
CCC(C)C(NS(=O)(=O)c1ccc(C)cc1)C(=O)NCCN1CCOCC1 (stereo not given)	.	.	.
CC1CCCN(C(C(=O)Nc2ccc3c(c2)OCCO3)c2ccccc2)C1 (stereo not given)	98.8	.	.
O=C(O)c1cc(S(=O)(=O)Nc2ccc3c(c2)OCCO3)c(Cl)cc1Cl	.	.	.
Cc1nn(C(C)(C)C)c(OC(=O)C2CCCC2)c1S(=O)(=O)c1ccccc1	89.2	.	.
Cc1cccc(C)c1NC(=O)C1(N2CCN(C(=O)c3ccco3)CC2)CCCCC1	.	.	.
Cc1noc(C)c1S(=O)(=O)N1CCC(C(=O)N2CCN(C(=O)c3ccco3)CC2)CC1	.	.	.
Cn1cccc1Cc1nnc(SCC(=O)Nc2ccc3c(c2)OCO3)n1-c1ccc(F)cc1	.	.	.
SMILES	S aureus QS inh	Prostate diff	Proteasome disasm
Cc1cc(C(=O)Nc2sc3c(c2C#N)CCCC3)no1	.	.	.
CC1CCN(C(C(=O)Nc2ccc3c(c2)OCO3)c2ccccc2)CC1 (stereo not given)	.	.	.
CCN(CC)CC(=O)Nc1ccc(-c2nc3cc(NC(=O)CN(CC)CC)ccc3o2)cc1	.	42.0	.
CC(C(=O)Nc1ccccc1-c1ccccc1)N1CCN(C(=O)c2ccco2)CC1 (stereo not given)	.	.	.
Cc1oc(-c2ccc(Cl)cc2)cc1-c1nn2c(-c3ccoc3C)nnc2s1	.	.	.
Cc1cc(N2CCOCC2)nc2ccc(NC(=O)C3CCC(C)CC3)cc12 (stereo not given)	.	.	.
Cc1noc(C)c1S(=O)(=O)N1CCC(C(=O)N2CCN(c3ccccc3Cl)CC2)CC1	.	.	.
c1cncc(-c2nc3c4ccccc4nc(N4CCC(N5CCCCC5)CC4)n3n2)c1	.	.	.
O=C(O)CCc1nnc2n(Cc3ccc(F)cc3)c(=O)c3ccccc3n12	.	.	.
CCCCc1nc2ccccc2n2cc3c(=O)n(C)c(=O)n(C)c3c12	.	.	.
O=c1oc(-c2ccco2)nc2ccccc12	.	30.0	.
COC(=O)C1C(=O)C2=C(CC1C)NC(C)=C(C(=O)OC1CCCCC1)C2c1ccc(N(C)C)cc1 (stereo not given)	53.8	.	.
CC(C)N1CCC2(CC1)N=C(c1ccc3c(c1)OCO3)CC(c1cc(Cl)ccc1O)N2 (stereo not given)	.	34.0	.
O=C(NC1CCCCC1)N(Cc1ccc(F)cc1)Cc1nc2ccccc2c(=O)[nH]1	.	.	.
Cc1nn(-c2ccc(F)cc2)c(C)c1NS(=O)(=O)c1ccc(Cl)cc1	.	.	.
